# Results filed as inconclusive are left out. Where a call stands in place of a potency, no number is given. Unmarked numbers belong to inactive results. The source made the active and inactive calls. Calls follow the shape of the dose curve; as a rule, active = well fitted cell-killing curve with a large enough effect; inconclusive = small, poorly fitted or top-dose-only effect; inactive = flat fitted curve, though single readings scatter.
# Assay: qHTS of pediatric cancer cell lines to identify multiple opportunities for drug repurposing: Primary screen for control Hh wild type fibroblast cells (AID 1347106);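 also: a drop in luminescence marks cytotoxicity and a rise apparent proliferation; nearly all actives have a fitted effect of over 55% in size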
# Settings: Hh wild-type fibroblast viability, CellTiter-Glo luminescence, 48 h; series mostly up to 46 µM
# Text: Drug repurposing or repositioning has been offered as a strategy for drug development in oncology programs. This approach has special potential for childhood cancers and other rare or orphan diseases, where the expected return on new drug development has been a disincentive to pharmaceuticals.
# In this project we exploit the poly-pharmacology of drugs to discover new indications via phenotypic screening of a panel of 19 well-characterized cell lines derived from solid tumors seen in children and adolescents. The goal is to identify approved drugs with previously unrecognized anticancer properties that has the potential to reveal new mechanisms and biological processes involved in carcinogenesis or drug resistance. We employed a titration-based paradigm (quantitative high-throughput screening or qHTS), where all compounds were tested at multiple concentrations for their effect on cell viability. Concentration-response curves (CRCs) were derived directly from the primary screen, and both potency and efficacy values were used to identify compounds with robust bioactivity profiles. We screened the NIH Chemical Genomics Center (NCGC) Pharmaceutical Collection (NPC) and Mechanism Interrogation Plate (MIPE) small molecule collections of approved and investigational compounds against these cell lines; and measured metabolically active cells after 48 hours of compound treatment as a proxy for cell viability.
# Assay Submitter: Nathalia J. Martinez, National Center for Advancing Translational Sciences, National Institutes of Health, Rockville, MD, USA; email: natalia.martinez@nih.gov
# [1] Shen, M et al. Quantitative high-throughput phenotypic screening of pediatric cancer cell lines identifies multiple opportunities for drug repurposing. Oncotarget 2017 Dec 19;9(4):4758-4772. PMID 29435139.
# The cells were obtained from University of North Carolina (UNC), Pediatric Preclinical Testing Program (PPT), and Coriell Institute (CI).
# qHTS cell viability assay:
# Cells were assayed in growth media at a density of 500-1,000 cells/well. Five microliters of cells were dispensed into 1,536-well, white, solid-bottom, TC-treated plates (Greiner Bio One) using a multidrop dispenser and incubated at 37 degrees C, 5% CO2, under a humidified atmosphere for 5 hours. Twenty-three nanoliters of compounds and controls (neutral control DMSO or positive control bortezomib at final concentration of 2.3 µM) were subsequently transferred by Kalypsys pintool. For primary screens, the MIPE collection was tested at 11-point dilutions (final concentrations range from 0.78 nM to 46 µM) and the NPC collection at 8-point dilutions (final concentrations range from 0.59 nM to 46 µM). Compounds tested in follow-up screens were assayed at 11-point dilutions. Cells were incubated for 48 hours, followed by addition of 3 µL of CellTiter-Glo (Promega). After a 15 min incubation at room temperature, samples were analyzed for luminescence intensity using a ViewLux High-throughput CCD imager equipped with clear filters.
SMILES,Potency,"activity change, negative = cytotoxic"
CCOC(=O)CN1CCCC1=O,inactive,–
CCc1cc(S(=O)(=O)O)c2cc(C(C)C)cccc1-2,inactive,–
CCCc1ccc(OCC(=O)N2CCN(C(=O)COc3ccc(CCC)cc3OC)CC2)c(OC)c1,inactive,–
CCCCN(CCN(CCCC)C(=O)N1CCOCC1)C(=O)N1CCOCC1,inactive,–
CC(C)=CCC/C(C)=C/CC/C(C)=C/C(=O)OCC(=O)[C@@]1(O)CC[C@H]2[C@@H]3CCC4=CC(=O)C=C[C@]4(C)[C@H]3[C@@H](O)C[C@@]21C,inactive,–
O=C(CS(=O)Cc1ccco1)NC/C=C\COc1cc(CN2CCCCC2)ccn1 (stereo not given),inactive,–
CC(NCCC(c1ccccc1)c1ccccc1)c1ccccc1 (stereo not given),inactive,–
O=C1CCCc2c(O)cccc21,inactive,–
C[C@H]1C[C@@H]2[C@H]([C@@H](O)C[C@@]3(C)[C@H]2CC[C@]3(O)C(=O)CO)[C@@]2(C)C=CC(=O)C=C12,inactive,–
COC(=O)c1cc(Cl)c(NC(C)=O)cc1OC,inactive,–
COc1ccc(-n2nc(CCC(=O)N(C)O)cc2-c2ccc(Cl)cc2)cc1,inactive,–
Cc1coc2ccccc2c1=O,inactive,–
CCOc1ccccc1OCC1CNCCO1 (stereo not given),inactive,–
C=C(C)C(=O)OCC(O)CO (stereo not given),inactive,–
Nc1ccc(C(=O)N2CC3CC(CN(Cc4ccccc4)C3)C2)cc1,inactive,–
CN=C(N)NC(=O)Nc1c(C)cccc1C,inactive,–
NCC[C@H](O)C(=O)N[C@@H]1C[C@H](N)[C@@H](O[C@H]2O[C@H](CN)[C@@H](O)[C@H](O)[C@@H]2O)[C@H](O)[C@@H]1O[C@H]1O[C@H](CO)[C@@H](O)[C@H](N)[C@@H]1O,–,-6.47% [at 0.597 µM]
CC(C(=O)O)c1ccc(/C=C2\CCCCC2=O)cc1 (stereo not given),inactive,–
OC1(c2ccc(Cl)cc2)CCNCC1,inactive,–
Nc1cc(C(F)(F)F)ccc1S,inactive,–

SMILES,Potency,"activity change, negative = cytotoxic"
CC(C)OC(=O)c1cc2c(OCC(O)CNC(C)(C)C)cccc2[nH]1 (stereo not given),inactive,–
N#Cc1cc(NC(=O)C(=O)O)c(Cl)c(NC(=O)C(=O)O)c1,inactive,–
Nc1nc2ccccc2n1Cc1ccc(F)cc1,inactive,–
CC(=O)[C@@]1(O)CC[C@H]2[C@@H]3C[C@H](C)C4=CC(=O)CC[C@]4(C)[C@H]3CC[C@@]21C,inactive,–
CCN(CC)CCN,inactive,–
O=C(CCCl)NCCc1ccccc1,inactive,–
CCCc1c2oc(C(=O)O)cc(=O)c2cc2c(=O)cc(C(=O)O)n(CC)c12,inactive,–
CCOC(=O)C(=O)CCCCCCl,inactive,–
CO/N=C(/C(=O)N[C@@H]1C(=O)N2C(C(=O)O)=C(Cn3nnc(C)n3)CS[C@H]12)c1csc(N)n1,inactive,–
O=C(Oc1ccccc1)c1cccc(C(=O)Oc2ccccc2)c1,inactive,–
COC(=O)/C=C(/C)N,inactive,–
NS(=O)(=O)c1ccc(N2CCCCS2(=O)=O)cc1,inactive,–
O=C1Nc2cc(Cl)ccc2Oc2ccccc21,inactive,–
CCCN(CCC)C(=O)C(CCC(=O)OCCCN1CCN(CCOC(=O)Cc2c(C)n(C(=O)c3ccc(Cl)cc3)c3ccc(OC)cc23)CC1)NC(=O)c1ccccc1 (stereo not given),inactive,–
Cc1cc(C(C)(C)C)c(O)c(C(C)(C)C)c1,inactive,–
O=C(Nc1ccc(Cl)cc1)Nc1ccc(Cl)c(Cl)c1,inactive,–
CN1CCCN=C1/C=C/c1cccs1,inactive,–
CCN(CC)CC(=O)Nc1c(C)cccc1C(=O)OC,inactive,–
Fc1ccc(C(c2ccc(F)cc2)N2CCNCC2)cc1,inactive,–
O=C1NC(c2ccccc2)(c2ccccc2)C(=O)N1COP(=O)(O)O,inactive,–

# From PubChem BioAssay (NCATS)
